# Experimental data published in publication PMC7862700, “An all-to-all approach to the identification of sequence-specific readers for epigenetic DNA modifications on cytosine”.
# What was measured:
# Test in all cases: DAPPL (digital affinity profiling via proximity ligation, sequencing); 10 mM Tris-HCl pH 7.5, 50 mM NaCl, 1 mM DTT, 4% glycerol, room temperature, 30 min; GST-TFs on glutathione beads, 16-mer random dsDNA library, 0.1% formaldehyde crosslink after washing; high values mean tight binding
# Conditions in all cases: protein: recombinant; tags: N-terminal GST; dsDNA, one strand shown
# [1] = target: T1, FLI1 (Homo sapiens, UniProt Q01543 1-452)
# T1 sequence: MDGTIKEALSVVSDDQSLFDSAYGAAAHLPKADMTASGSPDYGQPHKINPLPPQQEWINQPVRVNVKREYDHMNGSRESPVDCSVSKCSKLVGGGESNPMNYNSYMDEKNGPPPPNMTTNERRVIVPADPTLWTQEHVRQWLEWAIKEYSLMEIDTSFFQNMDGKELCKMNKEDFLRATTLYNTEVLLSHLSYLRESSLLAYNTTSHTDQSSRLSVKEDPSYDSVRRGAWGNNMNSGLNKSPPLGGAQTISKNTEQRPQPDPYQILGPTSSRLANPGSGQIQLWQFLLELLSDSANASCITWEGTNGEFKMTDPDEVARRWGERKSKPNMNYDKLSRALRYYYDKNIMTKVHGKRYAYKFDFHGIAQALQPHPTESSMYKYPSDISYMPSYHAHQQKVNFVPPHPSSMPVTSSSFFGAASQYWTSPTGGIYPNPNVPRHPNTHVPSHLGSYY
# Procedure, shortened: (§1)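 Pools were built from human transcription factors expressed in yeast as GST fusions, captured on glutathione beads and DNA-barcoded, along with a tag-only sample. Incubation with 200 nmole of a 16-mer random double-stranded DNA library lasted 30 min at room temperature in Tris/NaCl/DTT/glycerol buffer, and was followed by washing, 0.1% formaldehyde crosslinking, proximity ligation, PCR amplification and Illumina NextSeq500 sequencing. Binding signal is the quotient of each hexamer's read frequency for a factor and its frequency for the tag-only sample.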
# [2] = target: T2, ELK1 (Homo sapiens, UniProt P19419 1-428)
# T2 sequence: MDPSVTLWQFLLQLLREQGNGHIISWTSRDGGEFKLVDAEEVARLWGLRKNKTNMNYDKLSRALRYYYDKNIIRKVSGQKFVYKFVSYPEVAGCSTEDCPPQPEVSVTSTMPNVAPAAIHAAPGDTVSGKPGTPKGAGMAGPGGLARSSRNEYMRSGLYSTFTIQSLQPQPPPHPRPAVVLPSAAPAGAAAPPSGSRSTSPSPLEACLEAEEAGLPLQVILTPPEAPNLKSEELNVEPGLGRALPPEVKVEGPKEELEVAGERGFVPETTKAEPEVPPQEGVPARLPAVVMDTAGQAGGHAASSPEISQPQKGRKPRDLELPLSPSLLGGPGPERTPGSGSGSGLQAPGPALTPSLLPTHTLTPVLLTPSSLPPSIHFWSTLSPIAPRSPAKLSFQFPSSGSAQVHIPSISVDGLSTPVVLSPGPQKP
# Procedure, shortened: as §1
# [3] = target: T3, GABPA (Homo sapiens, UniProt Q06546 1-454)
# T3 sequence: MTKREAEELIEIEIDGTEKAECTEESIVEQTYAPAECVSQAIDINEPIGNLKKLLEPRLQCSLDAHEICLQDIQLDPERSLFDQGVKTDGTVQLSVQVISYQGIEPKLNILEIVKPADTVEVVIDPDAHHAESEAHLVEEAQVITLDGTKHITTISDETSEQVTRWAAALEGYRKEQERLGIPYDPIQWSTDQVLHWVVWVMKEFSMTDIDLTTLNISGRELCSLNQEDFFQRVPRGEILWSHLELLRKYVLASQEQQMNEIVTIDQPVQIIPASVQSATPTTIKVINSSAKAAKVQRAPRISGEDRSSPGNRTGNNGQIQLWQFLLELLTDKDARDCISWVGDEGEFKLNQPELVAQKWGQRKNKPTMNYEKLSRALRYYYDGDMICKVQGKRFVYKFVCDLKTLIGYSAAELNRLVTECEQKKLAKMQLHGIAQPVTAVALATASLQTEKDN
# Procedure, shortened: as §1
# [4] = target: T4, ERG (Homo sapiens, UniProt P11308 1-479)
# T4 sequence: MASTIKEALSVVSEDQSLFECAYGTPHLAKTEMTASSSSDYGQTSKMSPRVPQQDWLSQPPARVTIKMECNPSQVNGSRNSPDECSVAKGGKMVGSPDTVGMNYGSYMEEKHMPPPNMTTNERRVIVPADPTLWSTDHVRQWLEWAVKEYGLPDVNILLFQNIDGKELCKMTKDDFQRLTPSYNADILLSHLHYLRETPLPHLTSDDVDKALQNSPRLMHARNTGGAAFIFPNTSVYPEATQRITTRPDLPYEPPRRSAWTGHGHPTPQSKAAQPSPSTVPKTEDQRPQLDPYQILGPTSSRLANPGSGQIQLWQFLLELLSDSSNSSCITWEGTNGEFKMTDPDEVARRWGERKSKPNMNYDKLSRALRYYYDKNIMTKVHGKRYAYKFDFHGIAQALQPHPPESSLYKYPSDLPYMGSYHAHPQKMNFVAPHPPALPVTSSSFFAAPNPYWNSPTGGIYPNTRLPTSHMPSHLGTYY
# Procedure, shortened: as §1
# [5] = target: ELF1 (Homo sapiens, UniProt P32519 1-619)
# ELF1, sequence (P32519 whole entry): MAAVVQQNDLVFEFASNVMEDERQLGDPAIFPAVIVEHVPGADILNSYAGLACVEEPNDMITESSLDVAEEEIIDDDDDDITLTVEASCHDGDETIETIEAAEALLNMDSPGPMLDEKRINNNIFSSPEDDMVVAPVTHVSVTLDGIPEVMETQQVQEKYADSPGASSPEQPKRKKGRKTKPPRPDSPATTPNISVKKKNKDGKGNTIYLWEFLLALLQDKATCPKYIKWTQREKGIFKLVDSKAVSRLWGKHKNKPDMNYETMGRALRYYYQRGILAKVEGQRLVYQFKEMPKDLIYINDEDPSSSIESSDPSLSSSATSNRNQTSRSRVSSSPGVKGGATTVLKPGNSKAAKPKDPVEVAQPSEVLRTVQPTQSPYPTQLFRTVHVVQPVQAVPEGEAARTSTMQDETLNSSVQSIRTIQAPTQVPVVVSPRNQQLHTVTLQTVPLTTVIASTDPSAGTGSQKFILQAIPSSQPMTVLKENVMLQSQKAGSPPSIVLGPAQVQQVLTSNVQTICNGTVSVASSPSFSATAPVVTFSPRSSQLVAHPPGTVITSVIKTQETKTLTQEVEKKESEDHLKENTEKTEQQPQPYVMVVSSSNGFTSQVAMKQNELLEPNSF
# Procedure, shortened: as §1
# [6] = target: T5, EHF (Homo sapiens, UniProt Q9NZC4 1-300)
# T5 sequence: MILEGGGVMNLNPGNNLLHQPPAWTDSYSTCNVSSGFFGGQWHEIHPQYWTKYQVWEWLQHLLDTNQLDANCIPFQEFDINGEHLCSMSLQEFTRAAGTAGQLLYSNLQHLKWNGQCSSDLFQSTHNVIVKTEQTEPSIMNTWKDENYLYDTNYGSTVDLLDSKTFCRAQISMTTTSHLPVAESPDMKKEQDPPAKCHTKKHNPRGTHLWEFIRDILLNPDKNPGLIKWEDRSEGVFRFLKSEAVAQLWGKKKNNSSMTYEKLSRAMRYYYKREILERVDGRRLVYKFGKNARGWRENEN
# Procedure, shortened: as §1
# [7] = target: SPI1 (Homo sapiens, UniProt P17947 1-270)
# Procedure, shortened: as §1
# [8] = target: SPIB (Homo sapiens, UniProt Q01892 1-262)
# SPIB, sequence (Q01892 whole entry): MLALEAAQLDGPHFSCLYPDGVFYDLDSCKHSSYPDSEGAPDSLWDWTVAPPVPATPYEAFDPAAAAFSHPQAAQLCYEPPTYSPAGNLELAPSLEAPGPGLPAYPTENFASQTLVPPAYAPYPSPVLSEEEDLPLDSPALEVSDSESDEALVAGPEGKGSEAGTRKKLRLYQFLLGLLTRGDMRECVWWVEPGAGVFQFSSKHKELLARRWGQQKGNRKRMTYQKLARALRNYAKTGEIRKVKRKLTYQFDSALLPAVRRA
# Procedure, shortened: as §1
# [9] = target: T6, ELK3 (Homo sapiens, UniProt P41970 1-407)
# T6 sequence: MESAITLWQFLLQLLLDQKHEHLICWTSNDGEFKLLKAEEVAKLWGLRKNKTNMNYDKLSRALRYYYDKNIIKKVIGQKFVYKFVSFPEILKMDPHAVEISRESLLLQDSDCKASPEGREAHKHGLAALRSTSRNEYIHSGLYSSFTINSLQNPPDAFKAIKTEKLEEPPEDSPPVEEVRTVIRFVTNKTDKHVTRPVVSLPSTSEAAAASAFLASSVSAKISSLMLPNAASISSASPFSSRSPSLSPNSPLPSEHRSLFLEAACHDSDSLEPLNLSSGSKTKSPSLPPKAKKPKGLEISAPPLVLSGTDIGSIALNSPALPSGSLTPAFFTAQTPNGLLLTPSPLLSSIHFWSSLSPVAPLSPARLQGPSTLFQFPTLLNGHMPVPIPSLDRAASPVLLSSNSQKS
# Procedure, shortened: as §1
Sequence,binding signal [1],binding signal [2],binding signal [3],binding signal [4],binding signal [5],binding signal [6],binding signal [7],binding signal [8],binding signal [9]
GCTCTC,"1.43 fold enrichment (6-mer frequency, TF over GST control)","1.5 fold enrichment (6-mer frequency, TF over GST control)","1.53 fold enrichment (6-mer frequency, TF over GST control)","1.42 fold enrichment (6-mer frequency, TF over GST control)","1.47 fold enrichment (6-mer frequency, TF over GST control)","1.34 fold enrichment (6-mer frequency, TF over GST control)","1.35 fold enrichment (6-mer frequency, TF over GST control)","1.29 fold enrichment (6-mer frequency, TF over GST control)","1.46 fold enrichment (6-mer frequency, TF over GST control)"
TATTTA,"1.48 fold enrichment (6-mer frequency, TF over GST control)","1.5 fold enrichment (6-mer frequency, TF over GST control)","1.39 fold enrichment (6-mer frequency, TF over GST control)","1.38 fold enrichment (6-mer frequency, TF over GST control)","1.42 fold enrichment (6-mer frequency, TF over GST control)","1.43 fold enrichment (6-mer frequency, TF over GST control)","1.46 fold enrichment (6-mer frequency, TF over GST control)","1.39 fold enrichment (6-mer frequency, TF over GST control)","1.61 fold enrichment (6-mer frequency, TF over GST control)"
TCGACT,"1.33 fold enrichment (6-mer frequency, TF over GST control)","1.34 fold enrichment (6-mer frequency, TF over GST control)","1.3 fold enrichment (6-mer frequency, TF over GST control)","1.35 fold enrichment (6-mer frequency, TF over GST control)","1.43 fold enrichment (6-mer frequency, TF over GST control)","1.39 fold enrichment (6-mer frequency, TF over GST control)","1.42 fold enrichment (6-mer frequency, TF over GST control)","1.39 fold enrichment (6-mer frequency, TF over GST control)","1.47 fold enrichment (6-mer frequency, TF over GST control)"
TTAGTT,"1.36 fold enrichment (6-mer frequency, TF over GST control)","1.38 fold enrichment (6-mer frequency, TF over GST control)","1.18 fold enrichment (6-mer frequency, TF over GST control)","1.24 fold enrichment (6-mer frequency, TF over GST control)","1.31 fold enrichment (6-mer frequency, TF over GST control)","1.3 fold enrichment (6-mer frequency, TF over GST control)","1.27 fold enrichment (6-mer frequency, TF over GST control)","1.31 fold enrichment (6-mer frequency, TF over GST control)","1.31 fold enrichment (6-mer frequency, TF over GST control)"
ACTTCG,"1.38 fold enrichment (6-mer frequency, TF over GST control)","1.38 fold enrichment (6-mer frequency, TF over GST control)","1.46 fold enrichment (6-mer frequency, TF over GST control)","1.47 fold enrichment (6-mer frequency, TF over GST control)","1.33 fold enrichment (6-mer frequency, TF over GST control)","1.3 fold enrichment (6-mer frequency, TF over GST control)","1.44 fold enrichment (6-mer frequency, TF over GST control)","1.39 fold enrichment (6-mer frequency, TF over GST control)","1.49 fold enrichment (6-mer frequency, TF over GST control)"
GCACTA,"1.18 fold enrichment (6-mer frequency, TF over GST control)","1.2 fold enrichment (6-mer frequency, TF over GST control)","1.23 fold enrichment (6-mer frequency, TF over GST control)","1.11 fold enrichment (6-mer frequency, TF over GST control)","1.16 fold enrichment (6-mer frequency, TF over GST control)","1.21 fold enrichment (6-mer frequency, TF over GST control)","1.19 fold enrichment (6-mer frequency, TF over GST control)","1.3 fold enrichment (6-mer frequency, TF over GST control)","1.23 fold enrichment (6-mer frequency, TF over GST control)"
CCACTT,"1.86 fold enrichment (6-mer frequency, TF over GST control)","1.86 fold enrichment (6-mer frequency, TF over GST control)","1.81 fold enrichment (6-mer frequency, TF over GST control)","2.02 fold enrichment (6-mer frequency, TF over GST control)","1.85 fold enrichment (6-mer frequency, TF over GST control)","1.93 fold enrichment (6-mer frequency, TF over GST control)","2.41 fold enrichment (6-mer frequency, TF over GST control)","1.74 fold enrichment (6-mer frequency, TF over GST control)","1.83 fold enrichment (6-mer frequency, TF over GST control)"
ATTCCT,"1.46 fold enrichment (6-mer frequency, TF over GST control)","1.37 fold enrichment (6-mer frequency, TF over GST control)","1.28 fold enrichment (6-mer frequency, TF over GST control)","1.27 fold enrichment (6-mer frequency, TF over GST control)","1.42 fold enrichment (6-mer frequency, TF over GST control)","1.34 fold enrichment (6-mer frequency, TF over GST control)","1.46 fold enrichment (6-mer frequency, TF over GST control)","1.43 fold enrichment (6-mer frequency, TF over GST control)","1.3 fold enrichment (6-mer frequency, TF over GST control)"
